PubChem BioAssay
A number with no mark means an inactive call. For some assays here: Results with a measured potency or affinity are listed apart. Calls of active or inactive are those of the source. Unless noted, the rule behind the calls is not given here.

Assays:
[1] = antimalarial activity against Dd2 strain (AID 2302;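 active = growth inhibition above 50% at the single 2 µM test dose, taken to imply half-maximal potency below 2 µM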;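 note: 0% = DMSO untreated growth and 100% = chloroquine plus artemisinin killed control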); conditions: P. falciparum Dd2 in RBCs, LDH growth readout, 72 h; at 2 µM; stronger effect = higher value
[2] = HepG2 cytotoxicity, primary screen, cytotoxicity control for P. falciparum antimalarial project, cell-based, ATP luminescence (AID 2303;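 active = inhibition above 50%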;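 note: 0% = DMSO wells and 100% = digitonin-killed cells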); conditions: HepG2 viability, 24-48 h, at 10 µM, stronger effect = higher value
[3] = biological target: L-lactate dehydrogenase (Plasmodium falciparum (isolate CDC / Honduras)) (UniProt Q27743); experiment: PfLDH activity inhibition – cell lysate, 3D7 strain, counter-screen for P. falciparum growth inhibition project (AID 2304);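 note: 0% = vehicle and 100% = reference inhibitor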; conditions: P. falciparum 3D7 crude extract, LDH APAD/NBT absorbance; at 2 µM; stronger effect = higher value
Chain of L-lactate dehydrogenase (Plasmodium falciparum (isolate CDC / Honduras)) (Q27743 whole entry, looked up): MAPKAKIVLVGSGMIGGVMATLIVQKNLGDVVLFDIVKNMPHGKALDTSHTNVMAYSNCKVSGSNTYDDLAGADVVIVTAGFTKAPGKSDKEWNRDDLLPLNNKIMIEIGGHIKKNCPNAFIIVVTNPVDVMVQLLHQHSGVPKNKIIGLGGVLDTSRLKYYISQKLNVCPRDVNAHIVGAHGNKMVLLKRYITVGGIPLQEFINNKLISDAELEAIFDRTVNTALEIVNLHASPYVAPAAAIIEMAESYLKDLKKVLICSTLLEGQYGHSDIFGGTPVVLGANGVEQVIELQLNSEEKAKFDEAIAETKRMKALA

[4] = inhibition of 3D7 malaria parasite growth – strain 3D7 (AID 2306);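 note: 0% = DMSO wells and 100% = chloroquine plus artemisinin control wells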; conditions: P. falciparum 3D7 erythrocytic growth, LDH absorbance, 72 h; at 2 µM; stronger effect = higher value
[5] = biological target: Calcium-dependent protein kinase 1 (Plasmodium falciparum (isolate 3D7)) (UniProt P62344); experiment: PfCDPK1 kinase inhibitors, biochemical, TCAMS library (AID 1159585; cut-off not given, nearly all actives have IC50 up to about 0.98 µM;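 note: inhibitors leave more ATP so luminescence rises with inhibition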); conditions: recombinant PfCDPK1, Kinase-Glo ATP depletion luminescence
Chain of Calcium-dependent protein kinase 1 (Plasmodium falciparum (isolate 3D7)) (P62344 whole entry, looked up): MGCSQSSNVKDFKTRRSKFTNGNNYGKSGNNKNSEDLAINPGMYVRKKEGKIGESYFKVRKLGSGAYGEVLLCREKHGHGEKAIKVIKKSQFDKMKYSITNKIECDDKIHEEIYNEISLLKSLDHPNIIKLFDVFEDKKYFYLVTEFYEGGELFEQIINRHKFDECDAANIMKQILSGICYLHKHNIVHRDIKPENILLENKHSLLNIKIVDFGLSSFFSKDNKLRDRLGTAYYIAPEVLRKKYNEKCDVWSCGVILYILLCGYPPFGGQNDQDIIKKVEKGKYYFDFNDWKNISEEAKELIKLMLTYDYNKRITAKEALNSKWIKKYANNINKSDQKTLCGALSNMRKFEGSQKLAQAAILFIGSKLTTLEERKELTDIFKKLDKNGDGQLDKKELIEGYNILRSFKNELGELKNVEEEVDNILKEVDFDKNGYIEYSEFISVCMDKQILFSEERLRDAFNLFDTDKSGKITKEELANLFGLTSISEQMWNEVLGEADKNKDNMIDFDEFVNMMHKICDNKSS

[6] = biological target: Plasmodium falciparum protein kinase 6 (PK6, PF3D7_1337100) (UniProt Q8IDW1); experiment: PfPK6 kinase inhibitors, biochemical, TCAMS library (AID 1159586); conditions: recombinant PfPK6, Kinase-Glo ATP depletion luminescence
Chain of Plasmodium falciparum protein kinase 6 (PK6, PF3D7_1337100) (Q8IDW1 1-305): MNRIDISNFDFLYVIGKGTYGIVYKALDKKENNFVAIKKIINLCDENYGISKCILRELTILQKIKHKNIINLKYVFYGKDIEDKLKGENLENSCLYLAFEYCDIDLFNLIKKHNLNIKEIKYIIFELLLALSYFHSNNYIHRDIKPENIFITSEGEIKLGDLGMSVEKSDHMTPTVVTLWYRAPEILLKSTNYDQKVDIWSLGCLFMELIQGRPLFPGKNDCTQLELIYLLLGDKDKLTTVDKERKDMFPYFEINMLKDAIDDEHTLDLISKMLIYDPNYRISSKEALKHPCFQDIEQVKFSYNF

[7] = biological target: Protein kinase 7 (PK7), Plasmodium falciparum 3D7 (PF3D7_0213400) (UniProt Q7YTF7); experiment: inhibition of Plasmodium PK7 catalytic activity – biochemical, TCAMS antimalarial set, Kinase-Glo luminescence (AID 1159587); conditions: recombinant PfPK7, Kinase-Glo ATP depletion luminescence
Chain of Protein kinase 7 (PK7), Plasmodium falciparum 3D7 (PF3D7_0213400) (Q7YTF7 1-343): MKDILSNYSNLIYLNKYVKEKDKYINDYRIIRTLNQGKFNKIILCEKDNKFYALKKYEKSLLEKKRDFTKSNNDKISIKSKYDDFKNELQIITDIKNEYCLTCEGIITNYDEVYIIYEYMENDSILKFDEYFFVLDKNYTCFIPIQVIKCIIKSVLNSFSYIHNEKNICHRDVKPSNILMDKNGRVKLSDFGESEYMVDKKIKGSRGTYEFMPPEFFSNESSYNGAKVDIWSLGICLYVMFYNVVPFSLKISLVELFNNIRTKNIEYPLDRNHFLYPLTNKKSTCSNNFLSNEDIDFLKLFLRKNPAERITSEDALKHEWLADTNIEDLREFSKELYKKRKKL

[8] = biological target: Calcium-dependent protein kinase 4 (Plasmodium falciparum (isolate 3D7)) (UniProt Q8IBS5); experiment: PfCDPK4 kinase inhibitors, biochemical, TCAMS library (AID 1159588; cut-off not given, nearly all actives have IC50 up to about 0.91 µM); conditions: recombinant PfCDPK4, Kinase-Glo ATP depletion luminescence
Chain of Calcium-dependent protein kinase 4 (Plasmodium falciparum (isolate 3D7)) (Q8IBS5 whole entry, looked up): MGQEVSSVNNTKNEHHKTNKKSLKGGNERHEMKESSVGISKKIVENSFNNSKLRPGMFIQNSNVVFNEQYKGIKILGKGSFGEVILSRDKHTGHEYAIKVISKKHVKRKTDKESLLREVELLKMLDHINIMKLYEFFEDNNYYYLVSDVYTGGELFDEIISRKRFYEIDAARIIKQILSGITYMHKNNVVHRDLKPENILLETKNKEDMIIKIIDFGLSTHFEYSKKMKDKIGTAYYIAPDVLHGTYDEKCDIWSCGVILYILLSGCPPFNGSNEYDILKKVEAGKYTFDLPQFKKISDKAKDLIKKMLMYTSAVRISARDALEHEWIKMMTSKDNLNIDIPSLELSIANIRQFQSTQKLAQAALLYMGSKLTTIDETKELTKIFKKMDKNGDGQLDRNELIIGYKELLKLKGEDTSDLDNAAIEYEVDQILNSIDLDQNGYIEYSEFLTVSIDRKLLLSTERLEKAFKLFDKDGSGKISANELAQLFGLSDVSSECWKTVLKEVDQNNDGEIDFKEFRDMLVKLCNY

Row | Structure (SMILES) | growth inhibition [1] | inhibition [2] | inhibition [3] [%] | growth inhibition [4] | outcome [5] | outcome [6] | outcome [7] | outcome [8]
1 | COc1ccc2c(ccc3c2ncc2c(=O)n(-c4ccccc4)[nH]c23)c1 | 92% (active) | -2% | 4 | 95% (active) | inactive | inactive | inactive | inactive
2 | Cc1ccc(-c2nnc(-c3ccc(C(=O)NC4CCN(Cc5ccc(C#N)cc5)CC4)cc3)o2)cc1Br | 7% | 41% | -5 | 91% (active) | inactive | inactive | inactive | inactive
3 | CC(=O)N[C@H](C(=O)Nc1cccc(-c2ccc(-c3nc4c(C)cccc4[nH]3)s2)c1)C(C)C | 29% | 33% | 2 | 93% (active) | inactive | inactive | inactive | inactive
4 | CCCC(C)Nc1nc(C)cc(N[C@@H](CC(C)C)C(=O)NCc2cccc(F)c2)n1 (stereo not given in full) | 63% (active) | 1% | 0 | 96% (active) | inactive | inactive | inactive | inactive
5 | O=c1cc(NCCNCc2cccc(-c3ccccc3)c2)[nH]c2ccccc12 | 68% (active) | -2% | -6 | 93% (active) | inactive | inactive | inactive | inactive
6 | CCOC(=O)c1ccc(NC(=O)Nc2cccc(-c3ccc(-c4nc5ccccc5[nH]4)cc3)c2)cc1 | 86% (active) | 54% (active) | -2 | 100% (active) | inactive | inactive | inactive | inactive
7 | Cc1cccc2[nH]c(-c3ccc(-c4cccc(CNCCCN5CCCC5=O)c4)cc3)nc12 | 3% | 6% | -8 | 96% (active) | inactive | inactive | inactive | inactive
8 | COc1ccc(-c2ccc(CNC(=O)c3ccc(Cl)cc3)c(F)c2)cc1CN1CCCN(C)CC1 | 48% | 25% | -5 | 99% (active) | inactive | inactive | inactive | inactive
9 | Fc1ccc2nc(-c3cccc(-c4cccc(CN5CCN(c6ccncc6)CC5)c4)c3)[nH]c2c1 | 99% (active) | 71% (active) | 1 | 102% (active) | inactive | inactive | inactive | inactive
10 | NCc1ccc(CNCc2cccc(-c3ccc(-c4nc5ccc(C(F)(F)F)cc5[nH]4)cc3)c2)cc1 | 90% (active) | 13% | -7 | 98% (active) | inactive | inactive | inactive | inactive
11 | O=C(C=Cc1ccccc1)Nc1ccc(C#CC=Cc2ccc(NC(=O)C=Cc3ccccc3)cc2)cc1 | 3% | 26% | 1 | 100% (active) | inactive | inactive | inactive | inactive
12 | NC(N)=NN=Cc1ccc2ccc3ccccc3c2c1 | 89% (active) | 34% | 5 | 101% (active) | inactive | inactive | inactive | inactive
13 | COc1ccc(CN(C)CCCCc2ccc(NC(=O)COc3cccc4sc5ccccc5c(=O)c34)cc2)cc1OC | 84% (active) | 26% | -1 | 100% (active) | inactive | inactive | inactive | inactive
14 | CC1CCC2(CC1)N=C(N)N=C(N)N2OCCCCCCCCO (stereo not given) | 87% (active) | 2% | -4 | 96% (active) | inactive | inactive | inactive | inactive
15 | C[C@@H](COc1ccc(-c2ccccc2)cc1)CON1C(N)=NC(N)=NC1(C)C | 96% (active) | 62% (active) | 3 | 96% (active) | inactive | inactive | inactive | inactive
16 | O=C(CCN1C(=O)c2ccccc2C1=O)N1CCN(CC=Cc2ccccc2)CC1 | 3% | 10% | -1 | 87% (active) | inactive | inactive | inactive | inactive
17 | Cc1cc(NS(=O)(=O)c2cccc(C(C)N3CCC(N4CCCC4)CC3)c2)ccc1C(C)C (stereo not given) | 53% (active) | 30% | -2 | 100% (active) | inactive | inactive | inactive | inactive
18 | CCOC(=O)CCCCCNC[C@H](O)c1ccccc1 | 0% | 2% | 5 | 98% (active) | inactive | inactive | inactive | inactive
19 | COc1cc([N+](=O)[O-])ccc1NC(=O)c1cc(Cl)ccc1O | 100% (active) | 92% (active) | 6 | 87% (active) | inactive | inactive | inactive | inactive
20 | c1cncc(-c2cccc(CNc3nccc(Nc4ccc(OCCN5CCOCC5)cc4)n3)c2)c1 | 27% | 1% | -2 | 93% (active) | inactive | inactive | inactive | inactive

Row | Structure (SMILES) | growth inhibition [1] | inhibition [2] | inhibition [3] [%] | growth inhibition [4] | outcome [5] | outcome [6] | outcome [7] | outcome [8]
21 | Cc1cc(C(=O)CSc2nc3ccccc3n2-c2ccccc2)c(C)n1C1CCS(=O)(=O)C1 (stereo not given) | -3% | -18% | 0 | 92% (active) | inactive | inactive | inactive | inactive
22 | COc1ccc(NC(=O)c2ccc(Br)c(C)c2)cc1N1CCN(Cc2ccccc2)CC1 | 3% | -2% | 0 | 95% (active) | inactive | inactive | inactive | inactive
23 | COc1ccccc1C1CCN(CCCCNC(=O)c2ccc(NC(=O)c3ccc(Cl)cc3)cc2)CC1 | 12% | 21% | 6 | 95% (active) | inactive | inactive | inactive | inactive
24 | O=C(CCC1CCCC1)N(Cc1ccc(-c2ccc(CNCCc3ccccn3)cc2)cc1)CC1CCCCN1 (stereo not given) | 69% (active) | 32% | 0 | 95% (active) | inactive | inactive | inactive | inactive
25 | CC1(C)N=C(N)N=C(N)N1O | 1% | 7% | -5 | 93% (active) | inactive | inactive | inactive | inactive
26 | O=[N+]([O-])c1ccc(C2=NN(S(=O)(=O)c3c(Cl)cc(Cl)cc3Cl)CCCC2)cc1 | 98% (active) | 5% | 0 | 99% (active) | inactive | inactive | inactive | inactive
27 | O=C(/C=C/c1ccc(Cl)c(Cl)c1)NCCCCCN1CCC(C(=O)Nc2ccc3c(c2)OCO3)CC1 | -3% | 18% | 4 | 92% (active) | inactive | inactive | inactive | inactive
28 | CCCCc1cc(NC2CCN(C)CC2)nc(Nc2ccccc2)n1 | 29% | 7% | -2 | 103% (active) | inactive | inactive | inactive | inactive
29 | COc1cccc2cc(C(=O)N[C@@H](CC(C)C)C(=O)N[C@H](/C=N/N(C)C(=O)OC(C)(C)C)CC(=O)OC(C)(C)C)oc12 | 67% (active) | 5% | -8 | 87% (active) | inactive | inactive | inactive | inactive
30 | CCN1CCC(N(Cc2ccc(-c3ccc(C(F)(F)F)cc3)o2)C(=O)Cn2c(CCc3cccc(F)c3F)nc(=O)c3ccccc32)CC1 | 88% (active) | 45% | -1 | 91% (active) | inactive | inactive | inactive | inactive
31 | Cc1cc(C)cc(OCC(O)CN(CCN2CCOCC2)C(=O)Nc2ccc(Br)cc2)c1 (stereo not given) | 19% | 7% | 0 | 85% (active) | inactive | inactive | inactive | inactive
32 | COc1ccc(Cc2cccc(C(C(=O)NCc3cc(Cl)cc(Cl)c3)N3CCN(C)CC3)c2)cc1 (stereo not given) | 24% | 8% | -9 | 101% (active) | inactive | inactive | inactive | inactive
33 | COc1ccc(Cc2cnc3nc(N)nc(N)c3c2C)cc1 | 96% (active) | 65% (active) | -2 | 90% (active) | inactive | inactive | inactive | inactive
34 | COc1ccc(CNCCc2cccs2)cc1-c1ccc(S(=O)(=O)NCCN2CCCC2)cc1 | 30% | 30% | 4 | 99% (active) | inactive | inactive | inactive | inactive
35 | COc1ccc2nccc([C@@H](O)CN3CCC(NC(=O)c4ccc(-c5ccccc5)s4)CC3)c2c1 | 81% (active) | 10% | -6 | 100% (active) | inactive | inactive | inactive | inactive
36 | O=C(Nc1cccc(-c2nc3ccccc3[nH]2)c1)c1ccc(-c2cccc([N+](=O)[O-])c2)o1 | 28% | 22% | -1 | 93% (active) | inactive | inactive | inactive | inactive
37 | CCCC(=O)Nc1ccc(Cl)c(NC(=O)COc2cc(C)ccc2C(C)C)c1 | 67% (active) | 2% | 0 | 87% (active) | inactive | inactive | inactive | inactive
38 | O=C(c1csc(-c2cccnc2)n1)N1CCc2cc3nccc(N4CCN5CCC[C@H]5C4)c3cc21 | 78% (active) | -7% | -3 | 97% (active) | inactive | inactive | inactive | inactive
39 | CC(=O)Nc1ccc(C(=O)Nc2cccc(-c3csc(-c4nc5ccccc5[nH]4)c3)c2)cn1 | 97% (active) | 6% | -3 | 101% (active) | inactive | inactive | inactive | inactive
40 | C#CCCC(=O)Nc1cccc(-c2cccc(-c3nc4c(C)cccc4[nH]3)c2)c1 | 29% | 30% | -3 | 97% (active) | inactive | inactive | inactive | inactive
